This is part of a sample that, as a whole, favours compounds with a hit. Of some 83,000 tested, about 20% had one in any assay.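 Negative percent growth values reflect cell death: -40 means 40% of the cells present at the start died, and -100 means all died.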 A number with no mark means an inactive call. Active and inactive are the calls of the source. The calls were made as follows: active = growth percent below 10; inactive = the rest.
Each compound was assayed on OVCAR-4 ovarian (assay: NCI-60 one-dose screen, 48 h (100 = growth as untreated, 0 = no growth, -100 = all killed)). Details: 10 µM unless noted.

Row | Structure (SMILES) | growth
1 | COC(=O)c1c(C)nc(C)c2c1C(=O)C=C(NCc1ccccc1)C2=O | 64.6%
2 | COc1ccc2[nH]cc(-c3nonc3-c3c[nH]c4ccc(Br)cc34)c2c1 | 50.1%
3 | C=C(C)[C@@H]1CC[C@]2(COC3CCCCO3)CC[C@]3(C)[C@H](CC[C@@H]4[C@@]5(C)C=C(C=O)C(=O)C(C)(C)[C@@H]5CC[C@]43C)[C@@H]12 (stereo not given in full) | -34.7% (active)
4 | CCOc1ncc([N+](=O)[O-])c(OCC)n1 | 113%
5 | c1ccc(-c2c(-c3ccccc3)[n+](Cc3ccc4ccccc4c3)cn2Cc2ccc3ccccc3c2)cc1 | -81.5% (active)
6 | Cn1cc(-c2csc(-c3cn(CCCN4CCOCC4)c4ccc(F)cc34)n2)c2cccnc21 | 56.6%
7 | Cc1cn(C)cn1 | 100%
8 | COC(=O)c1sccc1-c1cc(O)c(C(=O)Nc2ccccc2)s1 | 89.7%
9 | CCCCCc1ccc(S(=O)(=O)Nc2ccc3nc(N)oc3c2)cc1 | 27.3%
10 | COc1ccc2c(O)c(/C=C3\N=Nc4ncccc43)oc2c1C[C@@H]1CCNC[C@H]1F | -37.8% (active)
11 | CCN(CC)CCCC(Cc1ccccc1)Nc1c2ccc(Cl)cc2nc2ccc(OC)cc12 (stereo not given) | 30.8%
12 | CNCC[C@H](Oc1cccc2ccccc12)c1cccs1 | 71.7%
13 | CCOC(=O)c1cnn(CC(C)O)c1NC(=O)NCc1cccc(F)c1 (stereo not given) | 122%
14 | N#Cc1ccc(/C=C/c2cn(-c3ccccc3)nc2-c2cccc([N+](=O)[O-])c2)cc1 | 33.1%
15 | O=C(/C=C/c1ccco1)Nc1ncc(Cc2cc(Cl)ccc2Cl)s1 | 56.8%
16 | CCOC(=O)c1nnn(Cc2cc(=O)oc3ccc(O)cc23)c1C | 109%
17 | CC1(C)CC[C@]23CC[C@]4(C)[C@H](CC[C@@H]5[C@@]6(C)C/C(=C/O)C(=O)C(C)(C)[C@@H]6CC[C@]54C)[C@H]2[C@H]1OC3 | 111%
18 | COC(=O)c1nc(-c2ccccc2)oc1S(=O)(=O)N1CCCC(C)C1 (stereo not given) | 83.2%
19 | Cc1ccc2c(/C=C/C(=O)c3cc(CN4CCOCC4)c(O)c4nc(C)ccc34)cc(CN3CCOCC3)c(O)c2n1 | -74.3% (active)
20 | CCN1C(=O)N(CC)C2C1NN=c1s/c(=C\c3ccc(OC)cc3)c(=O)n12 (stereo not given) | 46.3%

Row | Structure (SMILES) | growth
21 | COc1ccc(C/C(C)=C(\c2ccc(Cl)cc2)c2ccc(OCCN3CCCC3)cc2)cc1 | 97.7%
22 | CCN(CC)CCOc1ccc(Nc2ncc3cc(-c4c(Cl)cccc4Cl)c(=O)n(CCOC)c3n2)cc1 | 35.3%
23 | O=C(O)c1cn(C2CC2)c2cc(N3CCN(C(=O)N4CCOCC4)CC3)c(F)cc2c1=O | 106%
24 | Clc1ccc(-c2nc(C(Cl)Cl)nc3cc(-c4ccccc4)nn23)cc1 | -7.63% (active)
25 | c1cc(OCCN2CCCCCC2)ccc1CNc1ccc2nc(CCC3CCCCC3)[nH]c2c1 | 51.4%
26 | CN(C)CCCC1(c2ccc(F)cc2)OCc2cc(-c3csc4ccccc34)ccc21 (stereo not given) | 26.4%
27 | C(=C(\C1=NCCN1)n1ccc2ccccc21)/c1ccccc1 | 103%
28 | COc1ccc(C/C(C)=C(\c2ccc(Cl)cc2)c2ccc(OCCCN(C)C)cc2)cc1 | 92.9%
29 | Cc1ccc(S(=O)(=O)c2nc(-c3ccccc3)oc2SCC(N)=O)cc1 | 99.6%
30 | CCCCn1c(NC(C)=O)c(S(=O)(=O)c2ccccc2)c2nc3ccccc3nc21 | 100%
31 | Cc1ccc(Cc2cnc(NC(=O)/C=C/c3ccc(C)o3)s2)cc1 | 73.4%
32 | CCN(CC)CCOc1ccc(C(=O)/C=C\c2ccc(Cl)cc2Cl)cc1 | 52.6%
33 | O=C(/C=C/C12c3ccccc3C(c3ccccc31)C1C(=O)NC(=O)C12)c1ccco1 (stereo not given) | 53.4%
34 | CCOC(=O)C1=C(CC(O)c2ccc(OC)cc2OC)NC(=O)NC1c1ccccc1 (stereo not given) | 106%
35 | COc1ccc2c(c1)CC[C@@H]1[C@@H]2CC[C@]2(C)c3c(cc(C#N)c4c3sc3ccccc34)C[C@@H]12 | 107%
36 | COc1ccc(-c2cn(Cc3cc4ccccc4s3)nn2)cc1OCCN1CCCCC1 | 68.2%
37 | Cc1ncc(C(=O)Nc2ccc(CN3CCN(C)CC3)c(C(F)(F)F)c2)cc1C#Cc1cnc(N)c2ccc(C#N)cc12 | -7.66% (active)
38 | Cc1sc2nc(NCCN)[nH]c(=O)c2c1C | 85.1%
39 | C#CCOc1cccc(Nc2ncnc3cc(NC(=O)CCl)ccc23)c1 | -41% (active)
40 | COc1cc(-c2ccc(-c3ccc(C(=N)N)cc3)s2)cc(OC)c1OC | 54%

Each compound was assayed on SK-OV-3 ovarian in the same assay as above. Details: 10 µM unless noted.

Row | Structure (SMILES) | growth
41 | COC(=O)c1c(C)nc(C)c2c1C(=O)C=C(NCc1ccccc1)C2=O | 91.4%
42 | COc1ccc2[nH]cc(-c3nonc3-c3c[nH]c4ccc(Br)cc34)c2c1 | 56.3%
43 | C=C(C)[C@@H]1CC[C@]2(COC3CCCCO3)CC[C@]3(C)[C@H](CC[C@@H]4[C@@]5(C)C=C(C=O)C(=O)C(C)(C)[C@@H]5CC[C@]43C)[C@@H]12 (stereo not given in full) | -40% (active)
44 | CCOc1ncc([N+](=O)[O-])c(OCC)n1 | 97%
45 | c1ccc(-c2c(-c3ccccc3)[n+](Cc3ccc4ccccc4c3)cn2Cc2ccc3ccccc3c2)cc1 | -97.9% (active)
46 | Cn1cc(-c2csc(-c3cn(CCCN4CCOCC4)c4ccc(F)cc34)n2)c2cccnc21 | 80%
47 | Cc1cn(C)cn1 | 120%
48 | COC(=O)c1sccc1-c1cc(O)c(C(=O)Nc2ccccc2)s1 | 78.3%
49 | CCCCCc1ccc(S(=O)(=O)Nc2ccc3nc(N)oc3c2)cc1 | 81.8%
50 | COc1ccc2c(O)c(/C=C3\N=Nc4ncccc43)oc2c1C[C@@H]1CCNC[C@H]1F | 15%
51 | CCN(CC)CCCC(Cc1ccccc1)Nc1c2ccc(Cl)cc2nc2ccc(OC)cc12 (stereo not given) | 101%
52 | CNCC[C@H](Oc1cccc2ccccc12)c1cccs1 | 109%
53 | CCOC(=O)c1cnn(CC(C)O)c1NC(=O)NCc1cccc(F)c1 (stereo not given) | 101%
54 | N#Cc1ccc(/C=C/c2cn(-c3ccccc3)nc2-c2cccc([N+](=O)[O-])c2)cc1 | 69.8%
55 | O=C(/C=C/c1ccco1)Nc1ncc(Cc2cc(Cl)ccc2Cl)s1 | 31.9%
56 | CCOC(=O)c1nnn(Cc2cc(=O)oc3ccc(O)cc23)c1C | 105%
57 | CC1(C)CC[C@]23CC[C@]4(C)[C@H](CC[C@@H]5[C@@]6(C)C/C(=C/O)C(=O)C(C)(C)[C@@H]6CC[C@]54C)[C@H]2[C@H]1OC3 | 110%
58 | COC(=O)c1nc(-c2ccccc2)oc1S(=O)(=O)N1CCCC(C)C1 (stereo not given) | 110%
59 | Cc1ccc2c(/C=C/C(=O)c3cc(CN4CCOCC4)c(O)c4nc(C)ccc34)cc(CN3CCOCC3)c(O)c2n1 | -1.75% (active)
60 | CCN1C(=O)N(CC)C2C1NN=c1s/c(=C\c3ccc(OC)cc3)c(=O)n12 (stereo not given) | 40.5%

Row | Structure (SMILES) | growth
61 | COc1ccc(C/C(C)=C(\c2ccc(Cl)cc2)c2ccc(OCCN3CCCC3)cc2)cc1 | 101%
62 | CCN(CC)CCOc1ccc(Nc2ncc3cc(-c4c(Cl)cccc4Cl)c(=O)n(CCOC)c3n2)cc1 | 2.93% (active)
63 | O=C(O)c1cn(C2CC2)c2cc(N3CCN(C(=O)N4CCOCC4)CC3)c(F)cc2c1=O | 100%
64 | Clc1ccc(-c2nc(C(Cl)Cl)nc3cc(-c4ccccc4)nn23)cc1 | 18.6%
65 | c1cc(OCCN2CCCCCC2)ccc1CNc1ccc2nc(CCC3CCCCC3)[nH]c2c1 | 82.3%
66 | CN(C)CCCC1(c2ccc(F)cc2)OCc2cc(-c3csc4ccccc34)ccc21 (stereo not given) | 81.9%
67 | C(=C(\C1=NCCN1)n1ccc2ccccc21)/c1ccccc1 | 105%
68 | COc1ccc(C/C(C)=C(\c2ccc(Cl)cc2)c2ccc(OCCCN(C)C)cc2)cc1 | 99.1%
69 | Cc1ccc(S(=O)(=O)c2nc(-c3ccccc3)oc2SCC(N)=O)cc1 | 98.3%
70 | CCCCn1c(NC(C)=O)c(S(=O)(=O)c2ccccc2)c2nc3ccccc3nc21 | 98.5%
71 | Cc1ccc(Cc2cnc(NC(=O)/C=C/c3ccc(C)o3)s2)cc1 | 42.9%
72 | CCN(CC)CCOc1ccc(C(=O)/C=C\c2ccc(Cl)cc2Cl)cc1 | 43.2%
73 | O=C(/C=C/C12c3ccccc3C(c3ccccc31)C1C(=O)NC(=O)C12)c1ccco1 (stereo not given) | 42.7%
74 | CCOC(=O)C1=C(CC(O)c2ccc(OC)cc2OC)NC(=O)NC1c1ccccc1 (stereo not given) | 114%
75 | COc1ccc2c(c1)CC[C@@H]1[C@@H]2CC[C@]2(C)c3c(cc(C#N)c4c3sc3ccccc34)C[C@@H]12 | 108%
76 | COc1ccc(-c2cn(Cc3cc4ccccc4s3)nn2)cc1OCCN1CCCCC1 | 93.1%
77 | Cc1ncc(C(=O)Nc2ccc(CN3CCN(C)CC3)c(C(F)(F)F)c2)cc1C#Cc1cnc(N)c2ccc(C#N)cc12 | -14.6% (active)
78 | Cc1sc2nc(NCCN)[nH]c(=O)c2c1C | 111%
79 | C#CCOc1cccc(Nc2ncnc3cc(NC(=O)CCl)ccc23)c1 | -55.8% (active)
80 | COc1cc(-c2ccc(-c3ccc(C(=N)N)cc3)s2)cc(OC)c1OC | 77.9%
